Assay results: PubChem BioAssay AID686979 (National Center for Advancing Translational Sciences (NCATS), 2013)
The whole screen tested about 420,000 compounds, of which about 50,000 (12%) were called active. About 26% were inconclusive and are not listed. Shown is part of a subset that was picked to be rich in actives. Values without a mark were called inactive. Calls come from the whole dose curve; as a rule, active = well fitted inhibition curve with a large enough effect; inconclusive = small, poorly fitted or top-dose-only effect; inactive = flat fitted curve, though single readings scatter.

experiment: qHTS for Inhibitors of human tyrosyl-DNA phosphodiesterase 1 (TDP1): qHTS in cells in presence of CPT; conditions: chicken DT40 Tdp1-/-;hTDP1 cells + 20 nM CPT, ATP luminescence, 48 h; series mostly up to 46.2 µM; activity change, negative = growth inhibition: at the top concentration; note: nearly all actives have a fitted effect of over 55% in size
In short: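 Chicken DT40 Tdp1-/- cells stably complemented with human TDP1 were seeded at 400 cells/well in medium containing 20 nM camptothecin, exposed to pin-transferred compounds, and grown at 37 °C for at least 48 hr. Viability was read as ATP luminescence.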
% is set by controls: 0 for no effect and ±100 for the full control effect; potency is the fitted concentration of half-maximal effect.

SMILES | activity change, negative = growth inhibition | Potency
CC(=O)Nc1ccc(NC(=O)CN2CCCC(C)C2)c(Cl)c1 (stereo not drawn) | -20.9% | 
CC(C)c1ccc(NC(=S)NC2CC3C=CC2C3)cc1 (stereo not drawn) |  | 14.6 µM (active)
N#Cc1c(NC(=O)c2ccc(N3CCOCC3)c([N+](=O)[O-])c2)sc2c1CCCC2 | 0.828% | 
CCC1Oc2ccccc2N(CC(=O)NCCCN2CCN(CC)CC2)C1=O (stereo not drawn) | -2.74% | 
Cc1c(C(=O)O)nnn1-c1nonc1N | 4.76% | 
O=C(O)c1ccc(NC(=O)c2cn(-c3ccccc3)nc2-c2ccc(Cl)cc2)cc1 |  | 20.6 µM (active)
COc1ccc(CNC(=O)COC(=O)c2sccc2C)cc1OC | -16.2% | 
COc1ccc(NC(=O)C(=O)NCc2ccco2)cc1 | -4.67% | 
CC1=NN(c2ccc(Cl)c(C(=O)O)c2)C(=O)/C1=C/c1ccc(-c2ccccc2[N+](=O)[O-])o1 | 6.09% | 
CCOc1ccc2c(c1)c(=O)c(S(=O)(=O)c1ccc(C)cc1)cn2CC |  | 18.4 µM (active)
COc1ccc(OCc2ccc(-c3nc(C#N)c(N4CCN(c5ccccc5)CC4)o3)o2)cc1 | 1.42% | 
c1ccc(CSCCc2ccncc2)cc1 | -26.6% | 
CCN1CCN(Cc2nc3c(c(=O)n(C)c(=O)n3C)n2CC(=O)c2ccccc2)CC1 | -4.17% | 
CN1c2ccc(C=O)c3c(C=O)ccc(c23)N(C)C1(C)C |  | 20.6 µM (active)
CCOc1ccc(N=C2NC(=O)S/C2=C\c2ccc(O)cc2)cc1 | -8.1% | 
CN(Cc1ccccc1)C(=O)CCC1CCN(C(=O)c2ccco2)CC1 | 4.83% | 
O=C(CN1CCN(C(=O)c2ccco2)CC1)Nc1ccc2c(c1)OCO2 | 9.66% | 
O=C(NCc1cccnc1)c1cccc(-c2cc3ccccc3oc2=O)c1 | 6.42% | 
O=C(Cn1nc([N+](=O)[O-])nc1Br)NC1CCCCC1 | -3.93% | 
COc1ccc(CCNC(=O)c2nnc(CS(=O)(=O)c3ccccc3)o2)cc1OC | -33.7% | 
O=C1CCCC(O)=C1N=Nc1ccc2ncsc2c1 | 4.68% | 
CCOC(=O)C1=C(N)N2C(=O)C(C)SC2=C(C(=O)OCC)C1c1cc(OC)c(OC)c(OC)c1 (stereo not drawn) | 4.66% | 
CCOc1cc(C)ccc1OCc1nnc(SCC(=O)Nc2cccc(C(=O)O)c2)n1-c1ccccc1 | -7.05% | 
c1ccc(CC2CCN(c3nc4ccccc4n4cnnc34)CC2)cc1 | -8.49% | 
Oc1ccc(CN2CCN(c3ncccn3)CC2)cc1 | 0.51% | 
COc1ccc(C(=O)N/N=c2\oc3ccccc3cc2C(N)=O)cc1 | -8.26% | 
Cc1cccc(C(=O)Nc2ccc(C(=O)/C=C/c3cccs3)cc2)c1 |  | 16.4 µM (active)
C/C(=N\NC(=O)C(N)=O)c1ccc2c(c1)OCCO2 | 13.6% | 
